KDM4E inh: qHTS Assay for Inhibitors of Human Jumonji Domain Containing 2E (JMJD2E); Lysine-specific demethylase 4E (Homo sapiens), B2RXH2; JMJD2E catalytic domain, FDH-coupled NADH fluorescence (FDH is formaldehyde dehydrogenase); Potency, µM (top dose mostly 57.1 µM), most hits filed as inhibitors; 230,000 compounds, 1.6% hits; further: nearly all actives have a fitted effect of over 50% in size
Target sequence (B2RXH2 1-337 limits assumed): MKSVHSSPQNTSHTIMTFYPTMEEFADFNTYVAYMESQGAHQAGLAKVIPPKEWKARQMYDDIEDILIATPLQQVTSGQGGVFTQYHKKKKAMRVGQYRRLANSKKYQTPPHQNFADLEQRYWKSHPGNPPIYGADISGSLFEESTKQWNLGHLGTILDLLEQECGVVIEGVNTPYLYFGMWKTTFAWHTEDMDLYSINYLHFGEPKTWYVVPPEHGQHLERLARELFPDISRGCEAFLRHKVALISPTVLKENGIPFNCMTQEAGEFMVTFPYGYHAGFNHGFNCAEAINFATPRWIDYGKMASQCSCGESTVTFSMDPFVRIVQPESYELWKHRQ
HPGD inh: qHTS Assay for Inhibitors of HPGD (15-Hydroxyprostaglandin Dehydrogenase). 15-hydroxyprostaglandin dehydrogenase [NAD(+)] (Homo sapiens), P15428. purified HPGD, NADH fluorescence kinetic, PGE2 substrate. Potency, µM, usual class: inhibitors. 150,000 compounds, 4.3% hits. AID 894, 2007
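NADH formation kinetics: reaction with 30 uM PGE2 and 1 mM NAD+ (final), 20 nM enzyme, Tris-HCl pH 8 with Tween 20, after 15 min compound preincubation at room temperature. Fluorescence change, last versus first of five reads.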
Lamin A splicing: qHTS Assay for Modulators of Lamin A Splicing; HeLa LMNA splicing GFP/RFP minigene ratio, 48 h; Potency, µM (titrated, usually from 46.1 µM), hits mostly inhibitors; 200,000 compounds, 0.01% hits; AID 1487, 2009; active means well fitted inhibition curve with a large enough effect in the signal ratio, with a control signal flat, not every such curve was filed as active; inconclusive means small, poorly fitted or top-dose-only effect, or effect the other way, or a change in a side signal; the % refers to the signal ratio
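Read-out is the ratio of GFP to DsRed2 object intensity, acquired by 488 nm laser-scanning cytometry on HeLa lamin A-EGFP minigene reporter cells. Compound incubation 48 hrs at 37 °C in Opti-MEM with 2% FBS; DMSO 0.5% final.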
HTT ATP protect: qHTS Multiplex Assay to Identify Dual Action Probes in a Cell Model of Huntington: Cytoprotection (ATP). PC12 HTT-Q103 induced, cytoprotection, ATP luminescence, 40 h. AID 1471, 2008. 230,000 compounds, 0.14% hits. Potency, µM (titrated, usually from 56.4 µM), usual class: activators; active means well fitted curve in the direction sought with a large enough effect; inconclusive means small, poorly fitted or top-dose-only effect, or another doubt; inactive means no such curve, though single readings can be large; an effect the other way counts as inactive or inconclusive; further: nearly all actives have a fitted effect of over 45% in size
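Compounds were screened for protection of PC12 cells against cell death after tebufenozide induction (100 nM final) of mutant Huntingtin exon 1 (Q103) fused to GFP.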
HttQ103 aggreg: qHTS Multiplex Assay to Identify Dual Action Probes in a Cell Model of Huntington: Aggregate Formation (GFP) | 220,000 compounds, 1.1% hits | AID 1688, 2009 | PC12 HttQ103-GFP aggregates, Acumen cytometry, 40 h | Potency, µM (top dose mostly 46.1 µM), usual class: inhibitors; active means well fitted curve in the direction sought with a large enough effect; inconclusive means small, poorly fitted or top-dose-only effect, or another doubt; inactive means no such curve, though single readings can be large; an effect the other way counts as inactive or inconclusive; further: nearly all actives have a fitted effect of over 60% in size
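Compounds (qHTS titration) were added to PC12 cells expressing an ecdysone-driven HTT exon 1 Q103–GFP fusion after induction with 100 nM tebufenozide. Aggregate formation was measured as GFP objects in cell lysates.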
ALDH1A1 inh: qHTS Assay for Inhibitors of Aldehyde Dehydrogenase 1 (ALDH1A1) | AID 1030, 2008 | 220,000 compounds, 7.3% hits | Purified ALDH1A1, NADH fluorescence, propionaldehyde substrate | Aldehyde dehydrogenase 1A1 (Homo sapiens), P00352 | Potency, µM (top dose mostly 75.3 µM), most hits filed as inhibitors
Large screens that a line does not name were inactive. In the library only some 9.2% were active in any assay of this set; here they are far more common. Unless noted, the call rests on the fitted dose curve; in most records, active means well fitted inhibition curve with a large enough effect (not every such curve was filed as active); inconclusive means small, poorly fitted or top-dose-only effect, or another doubt; inactive means no such curve, though single readings can be large or run the other way.

N#Cc1cc2c([nH]c1=S)CCCCCC2	KDM4E inh inconclusive, HPGD inh 7.94µM, ALDH1A1 inh 10µM
Cc1cc(C)cc(C(=N)c2ccccc2Cc2cccc3ccccc23)c1	none (no result: KDM4E inh, Lamin A splicing, HttQ103 aggreg)
COC(=O)c1ccc(CN2CCCC(CCC(=O)NCc3ccc(C)o3)C2)cc1 (configuration not stated)	none (no result: HPGD inh, Lamin A splicing)
COc1ccccc1-c1cncnc1Nc1ccccc1	Lamin A splicing inconclusive, HTT ATP protect inconclusive (no result: KDM4E inh, HPGD inh, HttQ103 aggreg)
COc1ccc(C2NC(=S)NC(C)=C2C(=O)Nc2ccccn2)cc1 (configuration not stated)	ALDH1A1 inh 14µM (no result: HPGD inh)
O=C(COc1ccc(Cl)cc1)N1CCN(C(=O)c2cccc(F)c2)CC1	ALDH1A1 inh 14µM
O=C1c2cccc3c([N+](=O)[O-])ccc(c23)C(=O)N1c1nccs1	Lamin A splicing inconclusive, HttQ103 aggreg 13µM
Cc1ccc(S(=O)(=O)N2C(=O)/C(=C3\SC(=S)NC3=O)c3ccccc32)cc1	HttQ103 aggreg 0.794µM (no result: HPGD inh, Lamin A splicing, HTT ATP protect, ALDH1A1 inh)
C#CCOCCOCCOCCNc1nc(N2CCN(C(=O)[C@H](CCCCN)n3cc(C(N)[C@H](C)CC)nn3)CC2)nc(N2CCN(C(=O)[C@H](CCC(=O)O)n3cc(C(N)[C@H](C)CC)nn3)CC2)n1 (some centres not stated)	ALDH1A1 inh 22µM (no result: HPGD inh, Lamin A splicing)
Cc1noc(C)c1CSc1nnc(-c2ccccc2)n1Cc1ccco1	HttQ103 aggreg inconclusive
CCOC(=O)c1ccc(Nc2ncnc3nc[nH]c23)cc1	KDM4E inh inconclusive, HPGD inh inconclusive
NC(=O)NNc1cccc(Cl)n1	ALDH1A1 inh 35.5µM (no result: HPGD inh, Lamin A splicing)
CCOC(=O)N1CCC(=NNS(=O)(=O)c2cccc([N+](=O)[O-])c2)CC1	ALDH1A1 inh 10µM
CN(C)c1ccc(/C=C/C(=O)c2ccccc2)cc1[N+](=O)[O-]	HPGD inh 14.1µM, Lamin A splicing inconclusive, ALDH1A1 inh inconclusive
Nc1nnc(CC(=O)N/N=C/c2cc([N+](=O)[O-])cc(Br)c2O)s1	KDM4E inh 11µM, Lamin A splicing inconclusive, HTT ATP protect inconclusive, ALDH1A1 inh inconclusive (no result: HPGD inh)
O=C(CCNc1cc(Cl)cc(Cl)c1)c1cccs1	Lamin A splicing inconclusive, ALDH1A1 inh 1.6µM
C=C(C)[C@]12C[C@@H](C)[C@@]34OC(Cc5ccccc5)(O[C@@H]1[C@@H]3C=C(COC(=O)Cc1cc(OC)c(O)cc1I)C[C@]1(O)C(=O)C(C)=C[C@@H]41)O2	none (no result: KDM4E inh, Lamin A splicing, HTT ATP protect, HttQ103 aggreg)
O=C1CCCC2=C1C(c1ccccc1)NC(=S)N2 (configuration not stated)	ALDH1A1 inh inconclusive (no result: HPGD inh, Lamin A splicing)
O=S(=O)(NCCc1csc(-c2ccc(F)cc2)n1)c1ccc(Cl)cc1	none (no result: KDM4E inh, HPGD inh, HTT ATP protect, HttQ103 aggreg, ALDH1A1 inh)
C#CCn1cnc2c(cnn2-c2ccc(C)c(C)c2)c1=O	KDM4E inh inconclusive, ALDH1A1 inh 14.1µM
Fc1ccc(COc2ccccc2C(=S)N2CCCC2)cc1	HPGD inh 8.9µM, Lamin A splicing inconclusive, ALDH1A1 inh 7.9µM (no result: HTT ATP protect)
O=C(NCc1ccccc1)c1cc[n+](Cc2ccccc2)cc1	none (no result: HPGD inh)
CCCc1[nH]nc2c1C(/C(C)=C/c1ccccc1)C(C#N)=C(N)O2 (configuration not stated)	Lamin A splicing inconclusive, ALDH1A1 inh 14µM
CCOC(=O)c1c(-c2ccsc2)csc1N	none
COC(=O)[C@@]1(Cc2ccccc2)[C@H]2c3cc(C(=O)N4CCCC4)n(Cc4cc(F)cc5c4OCOC5)c3C[C@H]2CN1C(=O)c1ccccc1	none (no result: Lamin A splicing, HttQ103 aggreg)
O=S(=O)(c1ccccc1)N1CCC(n2nnc3cc(F)ccc32)CC1	none
COc1ccc(CCNC(=O)C(=O)NCC(c2cccs2)S(=O)(=O)c2ccc(F)cc2)cc1 (configuration not stated)	none (no result: KDM4E inh, HPGD inh, HTT ATP protect, HttQ103 aggreg, ALDH1A1 inh)

Source: PubChem (National Center for Advancing Translational Sciences (NCATS))
